Laboratory results published in PubChem BioAssay AID729 (The Scripps Research Institute Molecular Screening Center, 2007).
Screen size: about 97,000 compounds; about 450 (0.46%) were called active. Cut-off read from the data, not from the text of the source: active = activation above about 16%; inactive = the rest. The list comes from a sample in which actives are over-represented; it also holds similar structures and randomly drawn compounds.

These compounds were tested against Sphingosine 1-phosphate receptor 2 (Homo sapiens) (UniProt O95136) (assay: activation of human S1P2 receptor – cell-based, primary screen (AID 729;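 note: 0% = vehicle low control and 100% = maximal reference agonist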)). Conditions: S1P2-expressing cell line, agonist reporter read-out; at 4.5 µM; stronger effect = higher value.
Sequence of Sphingosine 1-phosphate receptor 2 (Homo sapiens) (O95136 whole entry, looked up): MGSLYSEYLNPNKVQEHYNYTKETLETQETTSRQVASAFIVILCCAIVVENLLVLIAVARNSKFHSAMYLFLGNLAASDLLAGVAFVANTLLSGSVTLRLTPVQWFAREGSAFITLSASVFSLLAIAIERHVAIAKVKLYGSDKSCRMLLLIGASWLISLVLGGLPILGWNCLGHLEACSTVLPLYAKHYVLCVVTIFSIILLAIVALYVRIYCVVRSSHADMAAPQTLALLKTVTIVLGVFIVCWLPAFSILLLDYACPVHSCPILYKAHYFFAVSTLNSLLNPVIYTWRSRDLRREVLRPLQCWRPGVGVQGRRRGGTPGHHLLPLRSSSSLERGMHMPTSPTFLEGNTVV

| SMILES | activation |
| --- | --- |
| COc1cccc(N=c2oc3c(C)ncc(CO)c3cc2C(N)=O)c1 | -4.4% (inactive) |
| COC(=O)c1cc2nc(-c3ccccc3)cc(C(F)(F)F)n2n1 | -1.4% (inactive) |
| COC(=O)C1=C(C)N(C)C(C)=C(C(=O)OC)C1c1cccc(Br)c1 | -1.98% (inactive) |
| CN1CCN(C(=O)Cn2c(C(F)(F)F)nc3ccccc32)CC1 | -7.46% (inactive) |
| CSc1ccccc1-c1nnc(-c2ccc(Cl)cc2)o1 | -1.63% (inactive) |
| O=C1CCCc2c1nc(-c1cccc(Cl)c1)n2O | -8.02% (inactive) |
| Cn1c(=O)n(C)c2cc(/C=N/NC(=O)c3cccc(Br)c3)ccc21 | -7.52% (inactive) |
| CC1(C)Cc2c(C#N)c(SCc3nc4ccccc4[nH]3)nc(N3CCOCC3)c2CO1 | 31% (active) |
| CCCCCOC(=O)C1=C(C)Nc2nnnn2C1c1ccc(OC)c(OC)c1OC (stereo not drawn) | -4.69% (inactive) |
| CCOc1ccccc1NC(=O)c1cccnc1 | -2.14% (inactive) |
| CC1CN(S(=O)(=O)c2ccccc2)C(C)CN1S(=O)(=O)c1ccccc1 (stereo not drawn) | -2.5% (inactive) |
| COC(=O)C1=CN(C)C=C(C(=O)OC)C1c1ccc(Cl)cc1Cl | 32.1% (active) |
| O=C(Oc1ccc([N+](=O)[O-])cc1)c1ccc2ccccc2n1 | -2.37% (inactive) |
| O=C(CO/N=C/c1ccccc1O)NNC(=O)c1ccccc1Cl | -5.77% (inactive) |
| OCCNc1nc2ccccc2n1-c1ncnc2sc3c(c12)CCC3 | 17.8% (active) |
| Cc1ccc(S(=O)(=O)N2CCN(S(=O)(=O)N3CCOCC3)CC2)cc1 | -6.81% (inactive) |
| Cc1ccc2oc(=O)c3cnn(CC(=O)N(Cc4ccco4)C4CCCCC4)c3c2c1 | -2.42% (inactive) |
| CNC(=O)c1csc(-c2ccccc2)n1 | -5.56% (inactive) |
| O=C1CSC(c2cccc(F)c2)N1c1ccc(O)cc1 (stereo not drawn) | -7.24% (inactive) |
| Oc1ccccc1CNc1ncc(Br)cc1Br | -9.29% (inactive) |
| OC(C#CCN1CCOCC1)(c1ccccc1)C1CCCCC1 (stereo not drawn) | -4.7% (inactive) |
| Cc1ccc(-c2nnc(C)c(N3CC(C)OC(C)C3)n2)cc1 (stereo not drawn) | -6.7% (inactive) |
| CCCc1nnc(NC(=O)CN2C(=O)c3ccccc3S2(=O)=O)s1 | -3.54% (inactive) |

| SMILES | activation |
| --- | --- |
| COc1ccc(C2C(C(C)=O)=C(O)C(=O)N2Cc2cccnc2)cc1 (stereo not drawn) | -3.66% (inactive) |
| COc1cc(C(O)c2nc3ccccc3n2C)cc(OC)c1OC (stereo not drawn) | -6.52% (inactive) |
| O=c1[nH]c(-c2cccs2)nc2ccccc12 | 71.4% (active) |
| COc1ccc(SCc2noc(C(=O)NCC3CCCO3)c2C(=O)O)cc1 (stereo not drawn) | -7.32% (inactive) |
| CC(=O)C1=C(C)NC(C)=C(C(C)=O)C1c1cn(-c2ccccc2)nc1-c1cccs1 | -8.95% (inactive) |
| CC(C)C(=O)Nc1nnc(Sc2ccc(N(C)C)cc2)s1 | -5.86% (inactive) |
| CCOC(=O)C(C)Sc1nc2ccccc2c(=O)n1CC1CCCCC1 (stereo not drawn) | 1.92% (inactive) |
| C=C(C)Cn1c(N2CCN(CC)CC2)nc2c1c(=O)[nH]c(=O)n2C | -3.08% (inactive) |
| Cc1c(NC(=O)c2cc(-c3ccc(Cl)s3)nc3ccccc23)c(=O)n(-c2ccccc2)n1C | -14.2% (inactive) |
| CCCCSc1[nH]c(=O)c(C(=O)OCC)cc1C#N | -3.23% (inactive) |
| CCN(CC)CCCNC(=O)CCc1ccccc1 | -2.5% (inactive) |
| CSc1nc(N)c(C#N)c(-c2ccccc2Cl)c1C#N | -7.07% (inactive) |
| Cn1nnnc1SCC(=O)Nc1ccccc1C(=O)NC1CC1 | -4.5% (inactive) |
| CC(CN1CCOCC1)c1ccccc1 (stereo not drawn) | -0.64% (inactive) |
| COc1ccc(-c2cc(C(=O)n3cnc4ccccc43)c3ccccc3n2)cc1 | -1.61% (inactive) |
| CCCCNC(=O)CCNC(=O)c1ccc(C(C)(C)C)cc1 | -3.72% (inactive) |
| Cc1ccc(-n2cc3ccc([N+](=O)[O-])cc3n2)cc1 | -0.28% (inactive) |
| CN(c1cccc(NC(=O)Nc2ccc(Cl)cc2)c1)S(C)(=O)=O | -3.59% (inactive) |
| Cc1nnc(SC(C)C(=O)Nc2ccc(S(=O)(=O)NC3CCCCC3)cc2)s1 (stereo not drawn) | -4.5% (inactive) |
| CCNC(=O)NC(=O)C(C)OC(=O)c1cc(S(=O)(=O)N2CCCCCC2)ccc1OC (stereo not drawn) | -4.87% (inactive) |
| O=c1oc2c(Cl)cc(Cl)cc2cc1-c1nnc(Nc2ccccc2F)s1 | -0.35% (inactive) |
| CSCCC(NC(=O)COc1ccccc1)C(=O)OCC(=O)c1cc2ccccc2o1 (stereo not drawn) | 0.32% (inactive) |
| N#Cc1c(N)n(CCOC(=O)c2ccc(Cl)cc2)c2nc3ccccc3nc12 | 16.5% (active) |

| SMILES | activation |
| --- | --- |
| O=Cc1c(N2CCN(c3cccc(Cl)c3)CC2)nc2ccccn2c1=O | -4.84% (inactive) |
| N/C(=N\OC(=O)CCC1CCCCC1)c1ccccn1 | -3.14% (inactive) |
| Cc1cc(N=CC2=C(O)CCCC2=O)no1 | -0.19% (inactive) |
| Cc1ccc(S(=O)(=O)Nc2nc(C)cc(-n3nc(C)cc3C)n2)cc1 | -3.06% (inactive) |
| O=C(NCc1ccco1)C1CCCN(S(=O)(=O)c2ccccc2)C1 (stereo not drawn) | -2.97% (inactive) |
| COc1ccccc1N1CC(C(=O)Nc2ccc(S(=O)(=O)N3CCOCC3)cc2)CC1=O (stereo not drawn) | -6.57% (inactive) |
| CC(C)c1ccc(NC(=O)CCN2C(=O)c3ccc([N+](=O)[O-])cc3C2=O)cc1 | -2.71% (inactive) |
| CCC(C)n1c(-c2cc(OC)c(OC)c(OC)c2)nc2nc3ccccc3nc21 (stereo not drawn) | 16.8% (active) |
| CCn1cc(C(=O)NCc2ccc3c(c2)OCO3)c2cc(OC)c(OC)cc2c1=O | 14.1% (inactive) |
| CCOC(=O)c1sc(NC(=O)C(CC)Sc2nccn2C)nc1C (stereo not drawn) | -5.49% (inactive) |
| COc1ccc(NC(=O)C(NC(C)=O)C(=O)NCc2ccccc2Cl)cc1 (stereo not drawn) | -7.51% (inactive) |
| CCOC(=O)c1nc(Nc2ccc(C(=O)OC)cc2)c2ccccc2n1 | -2.78% (inactive) |
| O=C(Nc1ccccc1Cl)N1CCN(c2ccc3nncn3n2)CC1 | -1.47% (inactive) |
| CCOc1c2ccc(C(=O)NCc3ccc4c(c3)OCO4)cc2nn1C | -2.43% (inactive) |
| Nc1c(C(=O)NCc2ccccc2)sc2nc3c(cc12)C(=O)CCC3 | -2.41% (inactive) |
| O=C(NC(C(=O)NCCN1CCOCC1)C12CC3CC(CC(C3)C1)C2)C1CCCCC1 (stereo not drawn) | -4.77% (inactive) |
| COC(=O)c1ccccc1Oc1c(F)c(F)nc(N2CCOCC2)c1F | -3.44% (inactive) |
| Cc1ccccc1CSCCNC(=O)c1ccc(Cl)c(S(=O)(=O)N2CCOCC2)c1 | -6.39% (inactive) |
| CCOc1ccccc1C1C(C(=O)OC)=CN(C)C=C1C(=O)OC | 25.5% (active) |
| Cc1nc2ccccc2cc1O | -0.52% (inactive) |
| Cc1nn(CC(=O)Nc2nc3ccccc3s2)c(C)c1[N+](=O)[O-] | -7.14% (inactive) |
| O=C(Cn1cnc2ccccc2c1=O)NCC1COc2ccccc2O1 (stereo not drawn) | -3.16% (inactive) |
